Reference: PubChem BioAssay AID1220 (Sanford-Burnham Center for Chemical Genomics, 2008)
Screen size: about 190,000 compounds; about 1,300 (0.68%) were called active. For the sample, actives were picked, then their nearest neighbours and some compounds at random. Unmarked numbers belong to inactive results. No stated cut-off is given here; in the data, active means inhibition above about 50%; inactive means the rest.

The compounds below were run against Mannose-6-phosphate isomerase (Homo sapiens) (UniProt P34949) (assay: MPI inhibition at elevated mannose 6-phosphate – biochemical, fluorescence intensity, high mannose 6-phosphate, primary screen (AID 1220)). Conditions: recombinant PMI enzyme, coupled fluorescence intensity; at 20 µM; stronger effect = higher value.
Chain of Mannose-6-phosphate isomerase (Homo sapiens) (P34949 whole entry, looked up): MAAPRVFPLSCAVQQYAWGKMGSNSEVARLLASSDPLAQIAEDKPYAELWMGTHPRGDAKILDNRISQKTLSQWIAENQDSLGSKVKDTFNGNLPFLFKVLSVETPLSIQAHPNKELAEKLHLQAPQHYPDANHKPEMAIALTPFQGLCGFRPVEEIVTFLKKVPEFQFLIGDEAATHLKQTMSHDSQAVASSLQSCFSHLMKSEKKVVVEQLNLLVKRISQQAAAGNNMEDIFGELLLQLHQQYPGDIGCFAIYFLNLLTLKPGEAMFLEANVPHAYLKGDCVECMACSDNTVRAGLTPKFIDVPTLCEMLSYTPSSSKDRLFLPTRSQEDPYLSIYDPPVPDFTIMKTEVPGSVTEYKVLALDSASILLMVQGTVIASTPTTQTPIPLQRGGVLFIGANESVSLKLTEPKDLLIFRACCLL

Structure (SMILES) | inhibition
COc1ccc(C(=O)/C=C/c2ccc(OC)c(O)c2)c(F)c1 | 62.5% (active)
CCOC(=O)c1ccc(NC(=S)N(CCN2CCCCCC2)Cc2cccs2)cc1 | 2.9%
CN(C)N1C(N)=C(C#N)C(c2ccccc2)C2=C1CCCC2=O (centres undefined) | 42.1%
CC(=O)N1CCN(C(=S)c2cccc([N+](=O)[O-])c2)CC1 | -0.6%
CCCn1c(=O)c2c(nc(Br)n2CCC)n(C)c1=O | -0.3%
CC(=O)C1=C(C)OC(N)=C(C#N)C1c1ccco1 (centres undefined) | 10.4%
COCCn1c(Br)nc2c1c(=O)n(C)c(=O)n2C | 0.3%
O=[N+]([O-])c1c(NCCCO)cc(N2CCN(Cc3ccc4c(c3)OCO4)CC2)c2nonc12 | 45.2%
COc1cc(CN2CCN(Cc3ccc(C)cc3)C(CCO)C2)cc(OC)c1O (centres undefined) | 61.9% (active)
CCN(CC)c1ccc(/C=N/NC(=S)NCc2ccccc2)c(O)c1 | 1.2%
Oc1ccc2cc(Br)ccc2c1CN1CCCC1 | 43.2%
COc1cc(/C=N/NC(=O)C(Cc2c[nH]c3ccccc23)NC(=O)OCC(C)C)cc([N+](=O)[O-])c1OCc1ccccc1 (centres undefined) | 53.6% (active)
Cc1ccc(N=Cc2sccc2C)cc1C | 8.8%
CC(C)N1CCN(Cc2ccoc2)CC1CCO (centres undefined) | -6.7%
CC(=O)c1cn(CC(=O)Nc2ccc(C)cc2C)c2ccccc12 | -0.4%
CC(C)OC(=O)c1cc(NC(=S)Nc2ccc([N+](=O)[O-])cc2)cc(C(=O)OC(C)C)c1 | 4%
Nc1cnccc1C(=O)O | 63.7% (active)
COc1ccc(C(C)C)cc1S(=O)(=O)N1CCN(c2ccccc2)CC1 | 6.8%
Cc1ccc(NC(=O)CN(C)S(=O)(=O)c2cccc3cccnc23)cc1 | 15.3%
CC1=C(C#N)C(=O)NC(=O)/C1=C\c1ccc(-c2cc(C)c(C)cc2[N+](=O)[O-])o1 | 52.8% (active)
CCSc1nnc(NC(=O)CCc2ccc(OC)cc2)s1 | 8.9%
C=CCOc1cc(OC)c(OC)c(OC)c1 | 54.8% (active)
COc1ccc(N2CCC(CNC(=S)Nc3cccc(C)c3)C2)cc1 (centres undefined) | 50.4% (active)
O=C(Cc1ccccc1[N+](=O)[O-])Nc1ccc2c(c1)OCO2 | 0%
O=C(/C=C/c1ccccc1Cl)NCc1ccccc1 | 7.8%

Structure (SMILES) | inhibition
CCOC(=O)N1CCN(c2c(NCC3CCN(Cc4cccc(C)c4)CC3)c(=O)c2=O)CC1 | 8.2%
O=C1NC(=S)S/C1=C\c1ccc(SCc2ccccc2)o1 | 66.9% (active)
Cc1nnc(SCC(=O)NC2CCS(=O)(=O)C2)n1-c1ccccc1 (centres undefined) | -3.2%
COc1ccccc1CNC(=O)c1c(N)n(CCCN2CCOCC2)c2nc3ccccc3nc12 | 52.5% (active)
CCOC(=O)c1ccccc1NC(=O)CSc1ccccc1 | -10.2%
CC1CCCN(S(=O)(=O)c2ccc(S(=O)(=O)N3CCC4(CC3)OCCO4)cc2)C1 (centres undefined) | 2.2%
O=C(CN1CCN(C2CCCCC2)CC1)Nc1ccc(Br)cc1 | -11.2%
CCc1nc(Nc2ccc3c(c2)OCO3)c2oc3ccccc3c2n1 | 23%
CC1CCCCC1N1CCN(C(=O)c2cccc(F)c2)CC1 (centres undefined) | -10.5%
Cc1cc(N2CCN(C)CC2)nc2ccc(NC(=S)N3CCN(c4ccc(Cl)cc4)CC3)cc12 | 41.7%
COc1ccc(C(=S)Nc2ccc(C)cc2)cc1 | 3.8%
CC(=O)N1c2ccccc2C(C)(C)C2CCC(C)CC21 (centres undefined) | -3.5%
CC1Cc2cc(/C(O)=C3/C(=O)C(=O)N(CCCn4ccnc4)C3c3cccnc3)ccc2O1 (centres undefined) | 3.7%
CCCCCCCSc1nnc(-c2ccccc2N)c(=O)[nH]1 | 13.6%
COc1ccc2ccccc2c1C1CC(=O)N2CN(C3CCCCC3)CSC2=C1C#N (centres undefined) | 52.1% (active)
COc1ccc([N+](=O)[O-])cc1COc1cc(C)cc2oc(=O)cc(-c3ccccc3)c12 | 58% (active)
CCOC(=O)N1CCN(C(=O)Nc2ccc3nc(-c4ccccn4)c(-c4ccccn4)nc3c2)CC1 | 25.7%
CCOc1ccc(N2C(=O)/C(=C/c3ccc(C)o3)N(C)C2=S)cc1 | 43.2%
COCCOC(=O)C1=C(C)N=C2SCCC(=O)N2C1c1cccc(Br)c1 (centres undefined) | 1.8%
COc1ccc(S(=O)(=O)N(C)CC(=O)Nc2ccc(C(N)=O)cc2)cc1OC | -13.3%
COc1cc(OC)c(NC(=O)CC(C)=O)cc1Cl | 26.6%
CCN=c1scc(-c2ccco2)n1/N=C/c1ccc(OC)c(O)c1 | -17.3%
O=C(NC(=S)Nc1cnc2ccccc2c1)c1ccccc1 | 10.3%
COc1cc(-c2nc3ccccn3c2/N=C/c2cccc(OC)c2O)ccc1O | 61.6% (active)
O=C(c1ccc2c3c(cccc13)CC2)C1CCCN(Cc2ccncc2)C1 (centres undefined) | -2.1%

Structure (SMILES) | inhibition
Cc1ccc(O)c(N=Cc2cccs2)c1 | 65.7% (active)
CCOC(=O)Cc1csc(NC(=O)NC2(C(F)(F)F)Oc3cc(Cl)c(Cl)cc3O2)n1 | 54.7% (active)
CCOc1cc(NC(=S)NCC2CCCO2)c(OCC)cc1NC(=O)c1ccc(OC)cc1 (centres undefined) | 35%
CCN1C2=C(C(=O)CCC2)C(c2ccc(O)cc2)C2=C1CCCC2=O | -9.2%
O=C1C2C3C=CC(C3)C2C(=O)N1/N=C/c1ccc(-c2ccccc2[N+](=O)[O-])o1 (centres undefined) | 51.5% (active)
COCCn1c(C)cc(C(=O)CSc2nc3ccccc3o2)c1C | -1.7%
COc1cc(NC(=O)Cn2cnc3ccccc3c2=O)c(OC)cc1Cl | 14.9%
Oc1ccc(/C=N/NC(=S)NCCN2CCOCC2)c(O)c1 | -21.6%
COc1cc(C2Nc3ccc4ncccc4c3C3=C2C(=O)CCC3)ccc1O (centres undefined) | 46.7%
CCOC(=O)C(Cc1c(F)cccc1Cl)c1ccno1 (centres undefined) | -11.3%
Oc1c(C2=NCCNC(C(F)(F)F)=C2)ccc2ccccc12 | 54.4% (active)
COc1ccc(C(CNC(=O)Cc2ccccc2F)N2CCCCC2)cc1 (centres undefined) | -1.6%
COc1ccc(NC(=O)c2ccc(Br)o2)cc1 | 13.3%
Cc1cccc(N=Cc2cc(Br)cc(Cl)c2O)c1 | 57.8% (active)
Cn1c(/C(C#N)=C/c2ccncc2)nc2ccccc21 | 30.7%
CN1CCN(C(=O)c2cc(-c3ccco3)on2)CC1 | -11%
Cc1c(O)c(CN2CCCCC2)cc2c1oc(=O)c1ccccc12 | 1.8%
COc1cc2c(cc1NC(=O)CSc1ccccn1)oc1ccccc12 | 4.8%
Cc1ccc(S(=O)(=O)c2c(N)n(NC(=O)c3ccco3)c3nc4ccccc4nc23)cc1 | -41.3%
Cc1ccc(S(=O)(=O)Nc2ccc(O)c3ncccc23)cc1 | 27.9%
CCOc1cc(N2CCOCC2)c(OCC)cc1NC(=O)c1ccc(=O)n(Cc2ccccc2)n1 | 7.5%
Cc1nn(C)c(Oc2ccc(Cl)cc2)c1C(=O)Nc1ccc(F)cc1F | 1.9%
COC1=C(OC)C(=O)C(CCCCCCCCCCO)=C(C)C1=O | 78.2% (active)
CN(CCO)c1cc(N2CCN(C(=O)c3ccco3)CC2)c2nonc2c1[N+](=O)[O-] | 12.4%
Cc1ccc([N+](=O)[O-])cc1NC(=O)C[n+]1ccccc1 | 22.2%

Structure (SMILES) | inhibition
FC(F)(F)c1cccc(NC(=S)NC(c2ccccc2)c2ccccc2)c1 | -5.4%
O=C(N/N=C/c1c(O)ccc2ccccc12)c1cccc(C(F)(F)F)c1 | 8.4%
NC(=O)C1=C[C@H](c2ccc(C(F)(F)F)cc2)C[C@H](OCc2ccc(CO)cc2)O1 | 43.9%
Cc1nn(CC(=O)Nc2sc3c(c2C#N)CCC(C(C)(C)C)C3)c(C)c1[N+](=O)[O-] (centres undefined) | 21%
N#CC1=C(N)Oc2cc(O)ccc2C1c1ccccc1 (centres undefined) | 7.4%
O=C(c1cccc(F)c1)N1CCN(c2cc(N3CCCCC3)c(F)cc2[N+](=O)[O-])CC1 | 15.2%
O=C(Nc1ccc2c(c1)OCCO2)Nc1ccc2c(c1)OCO2 | 13%
COC(=O)C1=C(C)N(CCc2ccc(OC)c(OC)c2)C(=O)/C1=C\c1ccc(O)cc1 | 6%
NNC(=O)COc1ncn(-c2ccccc2)n1 | 4.5%
CNc1nc2ccccc2n1N | -3.8%
O=C(O)c1cccc(NS(=O)(=O)c2ccc3nnn(O)c3c2)c1 | 11.9%
O=C(NC1=C(Nc2ccc(F)cc2)C(=O)c2ccccc2C1=O)c1ccc(Cl)cc1 | 55.3% (active)
O=C(CSc1nnc(COc2ccccc2)n1Cc1ccco1)NCc1ccco1 | 2.2%
COc1ccc(/C=C/C2=NC(=C\N(C)C)/C(=O)O2)cc1 | 5.3%
COc1cccc(CC2(CO)CCN(Cc3ccc4cccc(F)c4n3)CC2)c1 | 13.1%
O=C(C1CCN(S(=O)(=O)N2CCC3(CC2)OCCO3)CC1)N1CCCCC1 | 11%
COc1ccc(N2CSC3=C(C#N)C(c4cc(OC)c(OC)cc4OC)CC(=O)N3C2)c(OC)c1 (centres undefined) | 36.9%
Cc1sc2nc(CN3CCOCC3)nc(NCCc3ccccc3)c2c1C | 2%
CCn1cc(S(=O)(=O)CC(=O)Nc2ccc3c(c2)OCCO3)c2ccccc21 | 53.3% (active)
Cc1cccnc1CCNC(=O)CCc1nnc(CCc2ccccc2)o1 | 17.7%
CCCCC(=O)NC(c1ccco1)c1c(O)ccc2ccccc12 (centres undefined) | 30.3%
CCc1ccc(NC(=S)N2CCCC(C(F)(F)F)C2)cc1 (centres undefined) | 13.4%
COc1cc(SC)ccc1C(=O)N1CCN(c2ccccc2)CC1 | 5.9%
CN(C)c1nc(N)nc(-c2nc3ccccc3s2)n1 | 6.8%
